# Results taken from PubChem BioAssay (NCI).
# This is part of a sample that, as a whole, favours compounds with a hit. Of some 83,000 tested, about 20% had one in any assay.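 For each line, cells grew in 96-well plates with the test compound present at a single concentration for 48 hours.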 Values without a mark were called inactive. The source made the active and inactive calls. How the source made its calls: active means growth percent below 10; inactive means the rest.
# Key:
# Assay in all cases: NCI-60 one-dose screen, 48 h (100 = growth as untreated, 0 = no growth, -100 = all killed)
# Details in all cases: 10 µM unless noted
# NCI-H23 lung = test system: NCI-H23 lung
# NCI-H226 lung = test system: NCI-H226 lung
# NCI-H322M lung = test system: NCI-H322M lung
# HOP-62 NSCLC = test system: HOP-62 NSCLC
# NCI-H460 lung = test system: NCI-H460 lung
# HOP-92 NSCLC = test system: HOP-92 NSCLC
# NCI-H522 lung = test system: NCI-H522 lung
# A549/ATCC NSCLC = test system: A549/ATCC NSCLC
# 786-0 renal = test system: 786-0 renal
# COLO 205 colon = test system: COLO 205 colon
Compound,growth (NCI-H23 lung),growth (NCI-H226 lung),growth (NCI-H322M lung),growth (HOP-62 NSCLC),growth (NCI-H460 lung),growth (HOP-92 NSCLC),growth (NCI-H522 lung),growth (A549/ATCC NSCLC),growth (786-0 renal),growth (COLO 205 colon)
COc1ccc(C(=O)/C=C/c2ccc(Cl)cc2)cc1S(N)(=O)=O,87.8%,84.3%,29.1%,53.6%,65.8%,-26.6% (active),56.9%,54.5%,-30.7% (active),60.6%
O=C(O)/C=C\C(=O)Nc1ccc2c(c1)Cc1cc(F)ccc1-2,95.9%,98.3%,99.7%,87.9%,110%,97.5%,90.9%,106%,99.7%,105%
COC(=O)c1ccc(-n2cc(CCCOS(=O)(=O)c3ccc(F)cc3)nn2)cc1,98.1%,97.9%,102%,106%,102%,100%,93.7%,97%,97.1%,107%
CC1=C(C(=O)c2ccccc2)C(c2ccc3c(c2)OCO3)NC(=S)N1 (stereo not given),48%,66.5%,67.7%,51.8%,8.05% (active),92.3%,38.3%,40.3%,58.9%,47.6%
O=c1c(/C=C/c2c(O)ccc3ccccc23)nnc2sc(-c3cccc([N+](=O)[O-])c3)nn12,61.6%,64.2%,41.1%,31%,26.5%,65.7%,86.3%,45.7%,57%,84.4%
O=C1C(Nc2ccc(Br)cc2)=C(I)C(=O)c2ncccc21,10.6%,87.3%,84.4%,42.1%,23.3%,-82.6% (active),-46.2% (active),46.8%,44.4%,23.5%
CC(=O)c1c(/C=C/c2ccc(C)cc2)c2ccccc2[nH]c1=O,86.5%,63%,91.2%,89.4%,91.3%,73.1%,84.6%,85.4%,97.8%,105%
CCCCCCCC/C=C\CCCCCCCCOc1ccc(CC(=O)NCC[N+]2(C)CCCC2)cc1,58.7%,66.4%,88.5%,22.5%,25.3%,57.4%,48.7%,73.7%,48.6%,-74.1% (active)
C=CCn1c(SCC(=O)Nc2ccc(C(=O)/C=C/c3cc(OC)c(OC)c(OC)c3)cc2)nnc1-c1cc(-c2ccc(S(N)(=O)=O)cc2)nc2ccccc12,88.9%,90.7%,105%,111%,94.9%,96.9%,92.7%,107%,101%,109%
CCOc1cc(\C=N/N=C(N)/C(N)=N\N=C/c2ccc(O)c(OCC)c2)ccc1O,97.7%,99.9%,103%,109%,107%,116%,105%,107%,110%,5.55% (active)
O=C(Nc1ncc(Cc2ccc(Cl)cc2)s1)c1ccc2c(c1)OCCO2,37%,23.5%,46.8%,26.8%,8% (active),60.6%,2.46% (active),18%,38.7%,-13.7% (active)
CCN(CC)CCCC(Nc1c2ccc(Cl)cc2nc2ccc(OC)cc12)c1ccncc1 (stereo not given),80.7%,94.5%,65.4%,83.4%,66%,65.7%,83.3%,74.4%,62.7%,69.8%
Nc1ncc(-c2ccc3ncnc(N4CCc5ccc(Cl)cc54)c3c2)cn1,12.4%,0.981% (active),-15.4% (active),-11.9% (active),4.03% (active),-34.5% (active),-15.7% (active),0.08% (active),-0.891% (active),-25.8% (active)
O=C1/C(=C/c2cccc([N+](=O)[O-])c2)COc2ccc(O)c(O)c21,-27.4% (active),81.5%,28.7%,-31.3% (active),4.3% (active),-43.1% (active),-71.3% (active),9.74% (active),-87.9% (active),-18.2% (active)
C=C1/C(=C\C=C2/CCC[C@]3(C)[C@@H]([C@H](C)CCCC(C)(C)O)CC[C@@H]23)C[C@@H](OC(=O)CBr)C[C@@H]1O,37.7%,45.2%,94%,83.8%,92.1%,-67.5% (active),-68.8% (active),66%,6.95% (active),19.4%
CCN1C(=O)N(CC)C2C1NN=c1s/c(=C\c3ccccc3)c(=O)n12 (stereo not given),25.6%,59.1%,42.6%,38.2%,4.35% (active),27.3%,-8.72% (active),7.65% (active),25.1%,-2.49% (active)
COc1ccc(C2=NN(C=O)C(c3ccc(Oc4nc5c(c(=O)n(C)c(=O)n5C)n4C)c(OC)c3)C2)cc1 (stereo not given),80.7%,82.4%,76.6%,87%,99%,95.2%,92.9%,56.6%,103%,91.5%
CCCCCC(C)(O)C(C(=O)O)c1ccccc1 (stereo not given),107%,104%,104%,101%,109%,94.1%,95%,99.6%,99.2%,118%
CN(C)CCCN(CCC1CCCCC1)CCC1CCCCC1,66.4%,94.8%,80.1%,64.3%,-2.63% (active),28.8%,48.8%,52.5%,56.2%,-54.4% (active)
Cc1ccc(C2=Nc3c(N)nc(N)nc3NC(c3cccc(Nc4ccnc5cc(C(F)(F)F)ccc45)c3)C2)cc1 (stereo not given),39.4%,80.7%,54.8%,34.1%,11.7%,28.3%,11.9%,30.1%,20.9%,7.09% (active)
O=C(Cn1cc(CSc2nc3ccccc3o2)nn1)Nc1ccc([N+](=O)[O-])cc1,97.8%,99.4%,102%,83.7%,98.5%,95.2%,78.5%,101%,99.1%,110%

Compound,growth (NCI-H23 lung),growth (NCI-H226 lung),growth (NCI-H322M lung),growth (HOP-62 NSCLC),growth (NCI-H460 lung),growth (HOP-92 NSCLC),growth (NCI-H522 lung),growth (A549/ATCC NSCLC),growth (786-0 renal),growth (COLO 205 colon)
COc1cccc(C(=O)Nc2cccc(NC(=O)c3ccccn3)c2)c1,93.7%,112%,98.1%,102%,114%,115%,89.8%,97.5%,85.6%,120%
O=C1NCCS(=O)(=O)/C1=C\C=C\c1cccc(C(F)(F)F)c1,22.3%,31.6%,63.4%,35.8%,50.1%,100%,16.9%,39.4%,20.1%,25.2%
[2H]C([2H])([2H])Oc1c(F)cccc1/C=C/C(=O)/C=C(O)/C=C/c1cccc(F)c1OC([2H])([2H])[2H],86.1%,108%,102%,110%,99.1%,89.4%,87.4%,90.9%,103%,114%
COc1cccc(CNc2nnc(C)c(C)n2)c1O,96.5%,89.1%,108%,95.6%,102%,81.2%,90.7%,93.7%,104%,109%
Cc1oc2ccc(O)c(CN3CCCCCC3)c2c1C(=O)Nc1ccc(C(F)(F)F)cc1,69.9%,72.4%,69.3%,70.4%,51.5%,34.9%,72.5%,61.2%,49.5%,48.7%
O=c1n(C2OC(CO)C(O)C2O)ccc2nccn12 (stereo not given),113%,110%,114%,127%,99.9%,105%,116%,96%,103%,126%
COc1cccc(-c2nn(-c3ccccc3)cc2-c2ccnc(-c3cccnc3)c2)c1,86.5%,95%,109%,97.4%,92%,95%,86.9%,96.4%,98.1%,94.3%
COc1cc2c(cc1OC)CC[N+](CCC[N+](C)(C)C)=C2,106%,104%,88.6%,84%,109%,96.1%,80.3%,97.4%,96.2%,108%
C=C1C(=O)O[C@H]2[C@H]1CC/C(COC(=O)NCc1ccc(Cn3c(=O)sn(CCCC)c3=O)cc1)=C\CC[C@@]1(C)O[C@@H]21,80.8%,78.5%,105%,91.6%,95.4%,-6.79% (active),-55.8% (active),93.5%,41.8%,-25% (active)
COc1ccc(-c2cc(-c3ccc(Cl)cc3)c(C#N)c(=O)n2CCCCC(=O)NO)cc1,84.9%,77.2%,77.3%,66.5%,99.1%,87.2%,58.8%,82.7%,80.2%,86.3%
CCOC(=O)c1c(C)c2c(n1Cc1ccccc1)CSc1cc(C#N)c(=O)[nH]c1-2,72.6% [100 µM],89.6% [100 µM],78.6% [100 µM],58.7% [100 µM],67% [100 µM],-18.5% [100 µM] (active),87% [100 µM],75.1% [100 µM],19.8% [100 µM],60.4% [100 µM]
CNC(=O)c1cc(Oc2cccc3nc(NC(=O)Nc4ccc(F)cc4F)ccc23)ccn1,42.7%,49.7%,33%,0.65% (active),13.7%,41.4%,46%,8.57% (active),-48.7% (active),37.9%
CCOC(=O)c1c(N)sc2cc(O)ccc12,95.2%,110%,91.1%,104%,112%,121%,80%,99.7%,104%,112%
Cc1ccc(C(=O)Nc2ccc(CN3CCN(C)CC3)c(C(F)(F)F)c2)cc1C#Cc1cnc(N)c2ccccc12,-46% (active),21.6%,17%,15%,-86.8% (active),-14.8% (active),-44.3% (active),-65.7% (active),-77.4% (active),-66.3% (active)
O=C1/C(=C/c2ccc(-c3ccc(Cl)cc3)o2)SC(=S)N1CCc1ccc(O)cc1,81.3%,84.1%,70.3%,46.8%,9.88% (active),55.3%,-18.8% (active),17.6%,60.9%,16.8%
CNC(=O)c1cc(Oc2ccc3nc(NC(=O)Nc4ccc(F)cc4F)sc3c2)ccn1,47%,52.8%,62.2%,60.7%,63%,-13.7% (active),68.7%,44.8%,64%,87.1%
O=S(=O)(Nc1ccc(Br)cc1)c1ccc(-c2cnc(C3CC3)o2)cc1,40.8%,67.3%,61.9%,27.1%,12.8%,43%,11%,40.1%,37.8%,23.9%
Brc1ccc(-c2nn(-c3ccccc3)cc2-c2nn[nH]n2)s1,92.7%,85.7%,96%,82.7%,102%,62.4%,84.1%,93.9%,88.1%,120%
O=C(c1ccccc1)[C@@H](c1ccccc1)[C@]1(O)C(=O)Nc2ccccc21,95%,83.1%,87.4%,77.3%,95%,74%,93.7%,103%,97.7%,84.1%
COc1cc(C(=O)/C=C/c2c(-c3cccs3)nc3sc(C)cn23)cc(OC)c1OC,6.64% (active),33.1%,13.3%,-8.11% (active),-30.6% (active),-2.76% (active),-2.1% (active),10.6%,7.58% (active),2.63% (active)
COc1cc(OCc2cccc(-c3ccc4c(c3)OCCO4)c2C)cc(OC)c1C=O,52.4%,32.6%,85.3%,73.4%,72.2%,79.5%,42.7%,69%,67.1%,40.8%
